{"source": "the supplement of paper PMC13380429", "note": "Values without a mark were called inactive."}
{"tested_on": "Vero E6 infected with SARS-CoV-2", "assay": "inhibition of SARS-CoV-2 cytopathic effect; higher = more antiviral protection, active = above 15", "conditions": "100 nM; 48 h", "units": {"inhibition of SARS-CoV-2 cytopathic effect": "%"}}
{"smiles": "CC(C)(C)Sc1c(CC(C)(C)C(=O)O)n(Cc2ccc(Cl)cc2)c2ccc(OCc3ccc4ccccc4n3)cc12", "note": "[quiflapon]", "inhibition of SARS-CoV-2 cytopathic effect": -1.43}
{"smiles": "COc1cc(NC(=O)c2ccc(-c3ccc(Cl)cc3)o2)cc(OC)c1", "inhibition of SARS-CoV-2 cytopathic effect": 0.76}
{"smiles": "O=C(O)C1=CCCN(CCOC(c2ccc(C(F)(F)F)cc2)c2ccc(C(F)(F)F)cc2)C1", "inhibition of SARS-CoV-2 cytopathic effect": -2.81}
{"smiles": "Oc1cc(O)c(Cl)cn1", "note": "[gimeracil]", "inhibition of SARS-CoV-2 cytopathic effect": -0.13}
{"smiles": "Cc1nc2c(O)cccc2c(=O)[nH]1", "inhibition of SARS-CoV-2 cytopathic effect": -2.15}
{"smiles": "CC(C)SC(=N)N", "note": "[S-isopropylisothiourea]", "inhibition of SARS-CoV-2 cytopathic effect": 3.8}
{"smiles": "CC(=O)Oc1ccccc1C(=O)Nc1ncc([N+](=O)[O-])s1", "note": "[nitazoxanide]", "inhibition of SARS-CoV-2 cytopathic effect": -1.27}
{"smiles": "C[C@]12C=CC(=O)C=C1CC[C@@H]1[C@@H]2[C@@H](O)C[C@@]2(C)[C@H]1CC[C@]2(O)C(=O)COP(=O)(O)O", "note": "[prednisolone-sodium-phosphate]", "inhibition of SARS-CoV-2 cytopathic effect": -8.54}
{"smiles": "N#Cc1c(N)nc(SCC(N)=O)c(C#N)c1-c1ccc(OCC2CC2)cc1", "inhibition of SARS-CoV-2 cytopathic effect": 2.51}
{"smiles": "Cc1cncc(CN2CCC(=C3c4ccc(Cl)cc4CCc4cccnc43)CC2)c1", "note": "[rupatadine]", "inhibition of SARS-CoV-2 cytopathic effect": 2.27}
{"smiles": "CC(=O)N(OCc1ccccc1)[C@@H]1c2cc(C#N)ccc2OC(C)(C)[C@H]1O", "inhibition of SARS-CoV-2 cytopathic effect": -6.3}
{"smiles": "CCCCN(CCCC)CCC(O)c1cc2c(Cl)cc(Cl)cc2c2cc(C(F)(F)F)ccc12", "note": "(stereo unspecified) [halofantrine]", "inhibition of SARS-CoV-2 cytopathic effect": 3.05}
{"smiles": "NC(N)=O", "note": "[urea]", "inhibition of SARS-CoV-2 cytopathic effect": -2.79}
{"smiles": "Cc1cc(C)nc(NS(=O)(=O)c2ccc(NC(=S)NC(=O)COc3ccc(Br)cc3Cl)cc2)n1", "inhibition of SARS-CoV-2 cytopathic effect": -0.98}
{"smiles": "NC1CCN(c2c(F)cc3c(=O)c(C(=O)O)cn(C4CC4)c3c2Cl)C1", "note": "(stereo unspecified) [clinafloxacin]", "inhibition of SARS-CoV-2 cytopathic effect": -1}
{"smiles": "N.N.[Cl][Pt][Cl]", "note": "[cisplatin]", "inhibition of SARS-CoV-2 cytopathic effect": 0.61}
{"smiles": "Cc1ccnc(NC(=O)C(C)c2cccc(C(=O)c3ccccc3)c2)c1", "note": "(stereo unspecified) [piketoprofen]", "inhibition of SARS-CoV-2 cytopathic effect": 2.28}
{"smiles": "COc1ccc2c(c1)c(CC(=O)O)c(C)n2C(=O)c1ccc(Cl)cc1", "note": "[indomethacin]", "inhibition of SARS-CoV-2 cytopathic effect": -0.25}
{"smiles": "c1cc(CN2CCCNCCNCCCNCC2)ccc1CN1CCCNCCNCCCNCC1", "note": "[plerixafor]", "inhibition of SARS-CoV-2 cytopathic effect": 0.88}
{"smiles": "Nc1ccc(S(=O)(=O)Nc2cnc3ccccc3n2)cc1", "note": "[sulfaquinoxaline]", "inhibition of SARS-CoV-2 cytopathic effect": -1.77}
{"smiles": "O=C1CC[C@@]2(O)[C@H]3Cc4ccc(O)c5c4[C@@]2(CCN3CC2CC2)[C@H]1O5", "inhibition of SARS-CoV-2 cytopathic effect": 1.26}
{"smiles": "COc1ccc(OC)c(CN(C(C)=O)c2cc(F)ccc2Oc2ccccc2)c1", "inhibition of SARS-CoV-2 cytopathic effect": 4.26}
{"smiles": "Cn1cncc1[C@@](N)(c1ccc(Cl)cc1)c1ccc2c(c1)c(-c1cccc(Cl)c1)cc(=O)n2C", "note": "[tipifarnib]", "inhibition of SARS-CoV-2 cytopathic effect": 1.79}
{"smiles": "CCCCCCCCCCCCCCOc1ccc(C(=O)O)o1", "inhibition of SARS-CoV-2 cytopathic effect": 1.46}
{"smiles": "C=C1C(=O)O[C@@H]2/C=C(\\C)CC/C=C(\\C)CC[C@@H]12", "note": "[costunolide]", "inhibition of SARS-CoV-2 cytopathic effect": -0.99}
{"smiles": "CC(C)Cn1cnc2c1c(=O)n(C)c(=O)n2C", "note": "[isbufylline]", "inhibition of SARS-CoV-2 cytopathic effect": 0.2}
{"smiles": "C[N+](C)(C)[C@@H](Cc1c[nH]c(=S)[nH]1)C(=O)O", "note": "[L-ergothioneine]", "inhibition of SARS-CoV-2 cytopathic effect": 2.33}
{"tested_on": "Vero E6 infected with SARS-CoV-2", "assay": "inhibition of SARS-CoV-2 cytopathic effect; higher = more antiviral protection, active = above 15", "conditions": "833.33 nM; 48 h", "units": {"inhibition of SARS-CoV-2 cytopathic effect": "%"}}
{"smiles": "CC1(N2CCC(n3c([C@@H]4CCCNC4)nc4ccccc43)CC2)CCCCCCC1", "inhibition of SARS-CoV-2 cytopathic effect": -3.36}
{"smiles": "CCCCNc1nc(N)c2[nH]c(=O)n(Cc3ccc(OCCN(C)C)nc3)c2n1", "inhibition of SARS-CoV-2 cytopathic effect": -0.4}
{"smiles": "COc1ccc([C@@H]2CC(=O)c3c(O)cc(O[C@@H]4O[C@H](CO[C@@H]5O[C@@H](C)[C@H](O)[C@@H](O)[C@H]5O)[C@@H](O)[C@H](O)[C@H]4O)cc3O2)cc1O", "note": "[hesperidin]", "inhibition of SARS-CoV-2 cytopathic effect": 0.15}
{"smiles": "O=C(CSc1nc2c(c(=O)n1-c1ccccc1)SCC2)Nc1ccc(-c2ccccc2)cn1", "inhibition of SARS-CoV-2 cytopathic effect": 1.2}
{"smiles": "CCC/C=C1\\OC(=O)C2=C1CCC=C2", "note": "[ligustilide]", "inhibition of SARS-CoV-2 cytopathic effect": 5.16}
{"smiles": "C#CCN1C(C)=C(C(=O)OC)C(c2cccc([N+](=O)[O-])c2)C(C(=O)OCC)=C1C", "note": "(stereo unspecified)", "inhibition of SARS-CoV-2 cytopathic effect": 3.36}
{"smiles": "O=C(O)c1cc(-c2ccc(F)cc2F)ccc1O", "note": "[diflunisal]", "inhibition of SARS-CoV-2 cytopathic effect": 1.36}
{"smiles": "CCO[C@H]1O[C@@H]2O[C@@]3(C)CC[C@H]4[C@H](C)CC[C@@H]([C@H]1C)[C@@]24OO3", "note": "[artemotil]", "inhibition of SARS-CoV-2 cytopathic effect": 0.29}
{"smiles": "CC(C)(C)c1ccc2cc(C#N)c(C#N)cc2c1", "inhibition of SARS-CoV-2 cytopathic effect": 0.05}
{"smiles": "CCOC(=O)c1cc(C#N)c(N2CCC(C(=O)NS(=O)(=O)Cc3ccccc3)CC2)nc1C", "inhibition of SARS-CoV-2 cytopathic effect": 1.19}
{"smiles": "O=C(c1cn(Cc2cncn2Cc2ccc(Br)cc2)cc1-c1cccc2ccccc12)N1CCOCC1", "inhibition of SARS-CoV-2 cytopathic effect": -0.44}
{"smiles": "c1ccc(Oc2nc(NC3CCCCC3)c3[nH]cnc3n2)cc1", "inhibition of SARS-CoV-2 cytopathic effect": -1.49}
{"smiles": "CC(C)(C)Sc1c(CC(C)(C)C(=O)O)n(Cc2ccc(Cl)cc2)c2ccc(OCc3ccc4ccccc4n3)cc12", "note": "[quiflapon]", "inhibition of SARS-CoV-2 cytopathic effect": 1.93}
{"smiles": "COc1cc(NC(=O)c2ccc(-c3ccc(Cl)cc3)o2)cc(OC)c1", "inhibition of SARS-CoV-2 cytopathic effect": 0.19}
{"smiles": "O=C(O)C1=CCCN(CCOC(c2ccc(C(F)(F)F)cc2)c2ccc(C(F)(F)F)cc2)C1", "inhibition of SARS-CoV-2 cytopathic effect": 1.77}
{"smiles": "Oc1cc(O)c(Cl)cn1", "note": "[gimeracil]", "inhibition of SARS-CoV-2 cytopathic effect": -0.16}
{"smiles": "Cc1nc2c(O)cccc2c(=O)[nH]1", "inhibition of SARS-CoV-2 cytopathic effect": 3.67}
{"smiles": "CC(C)SC(=N)N", "note": "[S-isopropylisothiourea]", "inhibition of SARS-CoV-2 cytopathic effect": 0.88}
{"smiles": "CC(=O)Oc1ccccc1C(=O)Nc1ncc([N+](=O)[O-])s1", "note": "[nitazoxanide]", "inhibition of SARS-CoV-2 cytopathic effect": -0.63}
{"smiles": "C[C@]12C=CC(=O)C=C1CC[C@@H]1[C@@H]2[C@@H](O)C[C@@]2(C)[C@H]1CC[C@]2(O)C(=O)COP(=O)(O)O", "note": "[prednisolone-sodium-phosphate]", "inhibition of SARS-CoV-2 cytopathic effect": -9.6}
{"smiles": "N#Cc1c(N)nc(SCC(N)=O)c(C#N)c1-c1ccc(OCC2CC2)cc1", "inhibition of SARS-CoV-2 cytopathic effect": 10.1}
{"smiles": "Cc1cncc(CN2CCC(=C3c4ccc(Cl)cc4CCc4cccnc43)CC2)c1", "note": "[rupatadine]", "inhibition of SARS-CoV-2 cytopathic effect": 2.5}
{"smiles": "CC(=O)N(OCc1ccccc1)[C@@H]1c2cc(C#N)ccc2OC(C)(C)[C@H]1O", "inhibition of SARS-CoV-2 cytopathic effect": 2.7}
{"smiles": "CCCCN(CCCC)CCC(O)c1cc2c(Cl)cc(Cl)cc2c2cc(C(F)(F)F)ccc12", "note": "(stereo unspecified) [halofantrine]", "inhibition of SARS-CoV-2 cytopathic effect": -1.63}
{"smiles": "NC(N)=O", "note": "[urea]", "inhibition of SARS-CoV-2 cytopathic effect": -2.47}
{"smiles": "Cc1cc(C)nc(NS(=O)(=O)c2ccc(NC(=S)NC(=O)COc3ccc(Br)cc3Cl)cc2)n1", "inhibition of SARS-CoV-2 cytopathic effect": -2.23}
{"smiles": "NC1CCN(c2c(F)cc3c(=O)c(C(=O)O)cn(C4CC4)c3c2Cl)C1", "note": "(stereo unspecified) [clinafloxacin]", "inhibition of SARS-CoV-2 cytopathic effect": -0.8}
{"smiles": "N.N.[Cl][Pt][Cl]", "note": "[cisplatin]", "inhibition of SARS-CoV-2 cytopathic effect": 3.21}
{"smiles": "Cc1ccnc(NC(=O)C(C)c2cccc(C(=O)c3ccccc3)c2)c1", "note": "(stereo unspecified) [piketoprofen]", "inhibition of SARS-CoV-2 cytopathic effect": -1.34}
{"smiles": "COc1ccc2c(c1)c(CC(=O)O)c(C)n2C(=O)c1ccc(Cl)cc1", "note": "[indomethacin]", "inhibition of SARS-CoV-2 cytopathic effect": 0.83}
{"smiles": "c1cc(CN2CCCNCCNCCCNCC2)ccc1CN1CCCNCCNCCCNCC1", "note": "[plerixafor]", "inhibition of SARS-CoV-2 cytopathic effect": 0.29}
{"smiles": "Nc1ccc(S(=O)(=O)Nc2cnc3ccccc3n2)cc1", "note": "[sulfaquinoxaline]", "inhibition of SARS-CoV-2 cytopathic effect": -2.18}
{"smiles": "O=C1CC[C@@]2(O)[C@H]3Cc4ccc(O)c5c4[C@@]2(CCN3CC2CC2)[C@H]1O5", "inhibition of SARS-CoV-2 cytopathic effect": -1.24}
{"smiles": "COc1ccc(OC)c(CN(C(C)=O)c2cc(F)ccc2Oc2ccccc2)c1", "inhibition of SARS-CoV-2 cytopathic effect": 3.55}
{"smiles": "Cn1cncc1[C@@](N)(c1ccc(Cl)cc1)c1ccc2c(c1)c(-c1cccc(Cl)c1)cc(=O)n2C", "note": "[tipifarnib]", "inhibition of SARS-CoV-2 cytopathic effect": 2.2}
{"smiles": "CCCCCCCCCCCCCCOc1ccc(C(=O)O)o1", "inhibition of SARS-CoV-2 cytopathic effect": -0.07}
{"smiles": "C=C1C(=O)O[C@@H]2/C=C(\\C)CC/C=C(\\C)CC[C@@H]12", "note": "[costunolide]", "inhibition of SARS-CoV-2 cytopathic effect": 2.87}
{"smiles": "CC(C)Cn1cnc2c1c(=O)n(C)c(=O)n2C", "note": "[isbufylline]", "inhibition of SARS-CoV-2 cytopathic effect": -0.05}
{"smiles": "C[N+](C)(C)[C@@H](Cc1c[nH]c(=S)[nH]1)C(=O)O", "note": "[L-ergothioneine]", "inhibition of SARS-CoV-2 cytopathic effect": 2.82}
